Screens from PubChem BioAssay.
The entries come from a sample that favours hits as a whole.
USP2a inh = blocks human ubiquitin-specific protease USP2a | Potency, µM (top dose mostly 38.3 µM), for inactives: at the highest dose activity change, negative = inhibition, most hits filed as inhibitors | USP2a enzymatic assay, qHTS inhibition | 0.1% of 60,000 active | O75604; further: nearly all actives have a fitted effect of over 60% in size
Target sequence (O75604 whole entry, looked up): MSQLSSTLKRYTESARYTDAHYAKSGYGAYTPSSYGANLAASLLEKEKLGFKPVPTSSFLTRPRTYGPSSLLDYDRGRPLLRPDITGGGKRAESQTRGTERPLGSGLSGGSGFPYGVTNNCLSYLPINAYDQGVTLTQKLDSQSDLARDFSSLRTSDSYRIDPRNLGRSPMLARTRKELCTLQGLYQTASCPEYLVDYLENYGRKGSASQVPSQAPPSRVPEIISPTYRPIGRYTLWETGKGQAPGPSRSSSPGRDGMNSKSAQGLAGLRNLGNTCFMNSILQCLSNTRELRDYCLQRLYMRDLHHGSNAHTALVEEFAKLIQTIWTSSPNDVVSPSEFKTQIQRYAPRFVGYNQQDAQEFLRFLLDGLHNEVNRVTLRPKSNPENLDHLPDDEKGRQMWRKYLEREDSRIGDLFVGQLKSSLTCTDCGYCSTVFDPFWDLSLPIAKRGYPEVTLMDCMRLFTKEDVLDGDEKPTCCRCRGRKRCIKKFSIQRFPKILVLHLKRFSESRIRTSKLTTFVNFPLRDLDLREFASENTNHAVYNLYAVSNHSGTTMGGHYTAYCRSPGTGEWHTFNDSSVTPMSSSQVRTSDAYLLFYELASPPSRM
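USP2 core (20nM final) preincubated 30 min RT with compound, then Ub-PLA2 20nM and NBD C6-HPC 20uM final added; buffer 20mM Tris-HCl pH 8.0, 2mM CaCl2. Fluorescence Ex 460/Em 535 read at 0 and 2.5 h; normalized to NEM.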
Caspase-7 inhib = caspase-7 (human) inhibition, allosteric or competitive. 0.02% of 75,000 active. recombinant caspase-7, Ac-DEVD-AFC fluorescence rate. P55210. Potency, µM (highest dose often 57.5 µM), for the others: at the top dose activity change, negative = inhibition, usual class: inhibitors; active means well fitted inhibition curve with a large enough effect in the main read-out, with a control signal flat, not every such curve was filed as active; inconclusive means small, poorly fitted or top-dose-only effect, or a change in a side signal; further: % of control where 0% means no effect
15-hLO inh = inhibitors of human 15-lipoxygenase (ALOX15) | Potency, µM (highest dose often 57.1 µM), inactives show at the top dose activity change, negative = inhibition, most hits filed as inhibitors | 1.4% of 74,000 active | AID 887 | purified 15hLO-1, xylenol orange hydroperoxide absorbance; further: on the % scale 0 is the no-effect control and ±100 the full control effect; nearly all actives have a fitted effect of over 55% in size
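Compounds were preincubated 15 min at room temperature with 40 nM purified human enzyme (25 mM Hepes pH 7.5, 0.01% Triton X-100); 50 uM arachidonic acid reacted 6 min. Fe-xylenol orange detection, 30 min, absorbance ratio 573/405 nm.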
15-hLO-2 inh = blocks human 15-lipoxygenase 2 activity; O15296; purified 15hLO-2, xylenol orange hydroperoxide absorbance; Potency, µM (highest dose often 57.1 µM), inactives show at the highest dose activity change, negative = inhibition, most hits filed as inhibitors; 0.56% of 110,000 active; AID 881; further: on the % scale 0 is the no-effect control and ±100 the full control effect; nearly all actives have a fitted effect of over 60% in size
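Purified human 15hLO-2 (50 nM final) preincubated with compounds 15 min at room temperature in 25 mM Hepes pH 7.5, 0.01% Triton X-100, then 45 uM arachidonic acid added for 90 min; hydroperoxide detected via ferrous/xylenol orange, 573/405 nm absorbance ratio.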
Caspase-1 inhib = allosteric or competitive inhibitors of human caspase-1 | AID 900 | Potency, µM (titrated, usually from 57.5 µM), inactives show at the highest dose activity change, negative = inhibition, usual class: inhibitors | Caspase-1 enzyme, Ac-WEHD-AFC fluorogenic rate | 0.03% of 75,000 active;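 further: plate controls were vehicle for no effect and no substrate for full effect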
* marks the source's active call; other numbers are inactive results; ? = inconclusive; / = no result given; ! = not active in a repeat; [ ] = dose if it differs, or a comment. Unless noted, the call rests on the fitted dose curve; in most records, active means well fitted curve in the direction sought with a large enough effect; inconclusive means small, poorly fitted or top-dose-only effect, or another doubt; inactive means no such curve, though single readings can be large; an effect the other way counts as inactive or inconclusive. Potency means the concentration at half of the fitted maximal effect.

SMILES | USP2a inh | Caspase-7 inhib | 15-hLO inh | 15-hLO-2 inh | Caspase-1 inhib
CC(=O)C(Sc1nn(C)c(=S)s1)C(=O)Nc1ccccc1 (stereo not drawn) | -2% | 0% | 7.9µM* | ? | 1%
CC(C)CO/N=C1/[C@H]2O[C@@H]2[C@@H](O)[C@H]2[C@H]1CCn1c(=O)n(Cc3cc4c(cc3Cl)OCO4)c(=O)n12 | / | 0%[11.5 µM] | 4%[11.4 µM] | / | -2%[11.5 µM]
Cc1ccc(C(=O)NC(=S)Nc2ccccc2C(F)(F)F)cc1C | / | / | / | 25µM* | /
Cc1ccc2c(C)ccc(O)c2n1 | / | / | / | 0% | /
Cc1ccc(C(=O)CCNc2cccc(Br)c2)o1 | -7% | 0% | 13µM* | -3% | -2%
c1ccc2c(c1)CCN(c1nc3ccccc3n3cnnc13)C2 | / | 20µM* | -25% | -6% | -23%
O=C(Nc1nc(-c2ccccn2)cs1)c1ccc(Cl)s1 | / | -5% | 42% | 35% | -4%
Cc1cc(C)c2cc(CN(Cc3ccc4c(c3)OCO4)Cc3nnnn3Cc3ccco3)c(=O)[nH]c2c1 | 33% | ? | 10µM* | 6% | ?
C=CCn1c(N)c(C(=O)NCCC2=CCCCC2)sc1=S | 1% | -4% | 25µM* | ? | -7%
O=c1c(-c2ccc(F)cc2)nc2cnc(N3CCOCC3)nc2n1Cc1ccc(F)cc1 | 76% | ? | -3% | -8% | /
N[C@@H]1C=CC=C(C(=O)O)C1 | 9% | 2% | -7% | -4% | 2%
Cc1ccc(-c2cc(C(=O)NCCCn3ccnc3)c3cc(Br)ccc3n2)o1 | 50% | ? | ? | 28% | /
O=C(Nc1cccc(F)c1)N1CC[C@@]2(CCCN(C(=O)c3ccco3)C2)C1 | 7% | 0% | 5% | -1% | 0%
CN(C)c1ccc(C(=C2C=CC(=[N+](C)C)C=C2)c2ccccc2)cc1 | / | -2%[11.5 µM] | 32µM*! | 5µM* | 0%[11.5 µM]
COc1ccc(CN2C(=O)c3cccnc3C2Nc2cc(Cl)ccc2OC)cc1 (stereo not drawn) | 13% | -5% | 16µM* | ? | 1%
Cc1ccc(Cn2c(=N)c(C(=O)NCc3ccco3)cc3c(=O)n4ccccc4nc32)cc1 | 38% | ? | -27% | / | /
O=C1/C(=C/c2ccc(N3CCOCC3)o2)SC(=Nc2ccccc2)N1CCc1c[nH]c2ccccc12 | / | / | / | 4µM* | /
O=C(Nc1cccc(F)c1)N1CCCC2(CCN(C(=O)c3ccco3)CC2)C1 | 37% | -1% | 0.32µM* | 27% | -3%
O=C(O)c1ccc(Cl)c(S(=O)(=O)Nc2ccccc2F)c1 | / | -1% | -9% | / | 1%
CCOC(=O)CSC1=C(C#N)C(c2ccccc2)C(C(C)=O)=C(C)N1 (stereo not drawn) | 1% | -3% | -19% | -13% | -6%
Cn1cccc1Cc1nnc(SCC(=O)Nc2nc3ccccc3s2)n1CCc1ccccc1 | 44% | -6% | -8% | -9% | -7%
Nc1c2c(nc3ccccc13)CCCC2 | -7% | 0% | 13µM*! | 1%[0.0915 µM] | -6%
COc1ccc(-c2c3c(=O)n(C)c(=O)n(C)c3cn2C2CCCCC2)cc1 | 10% | -1% | 25µM* | -23% | -1%
O[C@@H](c1cc(-c2ccc(Cl)cc2)nc2ccccc12)[C@@H]1CCCCN1 | / | -2%[11.5 µM] | 8%[11.4 µM] | 22%[11.4 µM] | 1%[11.5 µM]
CCc1ccc(C2C(C#N)=C(N)SC(N)=C2C#N)s1 | 12% | ? | 10µM* | ? | ?
SMILES | USP2a inh | Caspase-7 inhib | 15-hLO inh | 15-hLO-2 inh | Caspase-1 inhib
CCc1ccc(CCC(=O)Nc2sc3c(c2C#N)CCCC3)o1 | 27% | -17% | 16µM* | -14% | -9%
CC(=O)C1=C(C)NC(SCC(=O)c2ccc(Cl)cc2)=C(C#N)C1c1ccco1 (stereo not drawn) | / | ? | 13µM* | -13% | /
CC(=O)C1=C(C)NC(SCC(=O)c2ccc(Cl)cc2Cl)=C(C#N)C1c1ccco1 (stereo not drawn) | 21% | ? | 13µM* | -27% | /
NC(=O)CSc1nc2scc(-c3ccco3)c2c(=O)n1-c1ccccc1 | 1% | -15% | -9% | -22% | -3%
CCCN1C(=O)/C(=C/c2cc(C)n(C)c2C)SC1=Nc1ccc(OC)cc1 | / | / | / | -17% | /
OCc1c[nH]c2ccccc12 | 5% | -2% | -18% | -19% | 3%
O=c1n(-c2ccccc2)c(=O)n2n1CC[C@H]1/C(=N\OCc3ccccc3)[C@H]3O[C@@H]3[C@@H](O)[C@@H]12 | / | 1%[11.5 µM] | 1%[11.4 µM] | / | 0%[11.5 µM]
Cc1ccc(C2C(C#N)=C(N)SC(N)=C2C#N)o1 | 16% | -18% | 6.3µM* | ? | -16%
Cc1cc(=O)oc2c1ccc1oc(/C(=N/O)c3ccccc3)c(C)c12 | 25% | -5% | 7.9µM* | ? | -5%
